# Activity calls are given as the source filed them. The calls were made as follows: active = hit-call score of the fitted dose curve at least 0.9, where 1 is the maximum; inactive = score below 0.9.
# Assay: BSK_SAg_SRB: Viability Assessment in the BioMAP Diversity Plus: SAg Assay (AID 2283096);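 also: cells read one day after compound addition; hits may be either gain or loss of signal compared with DMSO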
# Conditions: primary human HUVEC with PBMC
# Procedure: BSK_SAg is a cell-based, multiplexed-readout assay that uses umbilical vein endothelium and peripheral blood mononuclear cells, a human vascular primary cell co-culture, with measurements taken at 24 hours after chemical dosing in a 96-well plate.BSK_SAg_SRB is an assay component measured in the BSK_SAg assay. It measures protein content, a form of viability reporter, as detected with absorbance signals by Sulforhodamine staining technology.Data from the assay component BSK_SAg_SRB was analyzed into 1 assay endpoint. This assay endpoint, BSK_SAg_SRB, was analyzed with bidirectional fitting relative to DMSO as the negative control and baseline of activity. Using a type of viability reporter, gain or loss-of-signal activity can be used to understand changes in the signaling. Furthermore, this assay endpoint can be referred to as a primary readout, because this assay has produced multiple assay endpoints where this one serves a signaling function. To generalize the intended target to other relatable targets, this assay endpoint is annotated to the cell morphology intended target family, where the subfamily is cell conformation.
# The levels of cell surface (or secreted, indicated by the prefix "s") biomarker endpoints were measured by ELISA. Overt cytotoxicity to cells in confluent adherent cultures (all systems other than the BT system) was assessed by measuring total protein levels using sulforhodamine B (SRB) staining in parallel cultures at the time of biomarker measurements, indicated as SRB endpoints. For proliferation assays for adherent cell types, individual cell types are cultured at sub-confluence and relative cell numbers quantified by SRB staining at time points optimized for each system (48 h: 3C and CASM3C systems; 72 h: BT and HDF3CGF systems; 96 h: SAg system). SRB was performed by staining cells with 0.1% SRB after fixation with 10% TCA and reading wells at 560 nm.Viability and proliferation of PBMC (T cells) was quantified by Alamar Blue reduction for the SAg and BT systems. For PBMC viability (referred to as PBMC Cytotoxicity within the assay endpoint names), cells were plated (75,000/well in a 96-well plate) and then chemical samples added for 1 h before addition of activators, SEB and TSST-1 (20 ng/mL final concentration each). Cells were incubated for 90 h. Then, Alamar Blue (20 uL/well) (Invitrogen, Cat DAL1100) was added for 6 h, and the plates were read with a fluorescence microplate reader at 546/580 nm (excitation/emission). For PBMC proliferation, cells were plated and activated as above but incubated for only 16 h prior to addition of Alamar Blue. Plates were read after 6 h.
SMILES,outcome,AC50
CC(=O)CC(c1ccccc1)c1c(O)c2ccccc2oc1=O (stereo not given),inactive,–
CCCCCCC(CCCCCCCCCCC(=O)OCC(COC(C)=O)OC(C)=O)OC(C)=O (stereo not given),inactive,–
NC(=Nc1ccccc1)Nc1ccccc1,inactive,–
COc1ccc(C(=O)Nc2nc3ccccc3c(NCc3ccccc3)c2C#N)cc1,inactive,–
Cc1cc(Cc2ccc(N)c(C)c2)ccc1N,inactive,–
CCCCCCCC(=O)OC,inactive,–
CC(=O)O,inactive,–
CCCCC(CC)CO (stereo not given),inactive,–
COc1ccc(OC(F)(F)F)cc1CN[C@H]1CCCN[C@H]1c1ccccc1,–,31.1 µM (active)
CCCCOC(=O)CCCCC(=O)OCCCC,inactive,–
C/C=C/c1ccc(OC)cc1,inactive,–
CN(C)CCCN(C)CCCN(C)C,inactive,–
CCOCCOCCO,inactive,–
C=CCCCCCCCCCCCC,inactive,–
O=C(O)c1[nH]n(-c2ccc(S(=O)(=O)O)cc2)c(=O)c1N=Nc1ccc(S(=O)(=O)O)cc1,inactive,–
CC(C)NCC(O)c1ccc(O)c(O)c1 (stereo not given),inactive,–
C=CCc1ccc(OC)c(OC)c1,inactive,–
O=C1CCCCC1,inactive,–
Oc1ccccc1O,–,8.32 µM (active)
CCCCc1nc2cccnc2n1Cc1ccc(-c2ccccc2-c2nnn[nH]2)cc1,inactive,–

SMILES,outcome,AC50
O=C(Oc1ccccc1)c1cccc(C(=O)Oc2ccccc2)c1,inactive,–
CC(C)OC(=O)C(C)(C)Oc1ccc(C(=O)c2ccc(Cl)cc2)cc1,–,28.9 µM (active)
O=C(O)CC(O)(CC(=O)O)C(=O)O,inactive,–
CCCCC(CC)COP(=O)(OCC(CC)CCCC)OCC(CC)CCCC (stereo not given),–,5.38 µM (active)
Cc1c(C)c2c(c(C)c1O)CCC(C)(COc1ccc(CC3SC(=O)NC3=O)cc1)O2 (stereo not given),–,23.7 µM (active)
OCC(O)CO,inactive,–
CCc1nc(N)nc(N)c1-c1ccc(Cl)cc1,inactive,–
CC(C)COC(=O)CCCCC(=O)OCC(C)C,inactive,–
C/C=C/C=C/C(=O)O,inactive,–
Oc1ccc(O)cc1,inactive,–
CC1=C(C)S(=O)(=O)CCS1(=O)=O,inactive,–
COC(=O)CCC(=O)OC,inactive,–
COC(=O)CCCC(=O)OC,inactive,–
O=C(O)CN(CC(=O)O)CC(=O)O,inactive,–
c1ccc2occc2c1,inactive,–
O=C1OC(c2ccc(O)cc2)(c2ccc(O)cc2)c2ccccc21,inactive,–
CSc1ccc(Oc2ccc(S(N)(=O)=O)cc2CN(C)C)cc1C,inactive,–
CCCC[C@H]1CN(CC2CCOCC2)C(=O)OC12CCN(C1(C)CCN(C(=O)c3c(C)ncnc3C)CC1)CC2,inactive,–
CC(=O)OC1CC(C)OC(C)O1 (stereo not given),inactive,–
CC(=O)[C@@]1(O)CC[C@H]2[C@@H]3CCC4=CC(=O)CC[C@]4(C)[C@H]3CC[C@@]21C,inactive,–

# — PubChem BioAssay (EPA / NIEHS)
